Experimental data as given in PubChem BioAssay AID588579 (National Center for Advancing Translational Sciences (NCATS), 2011).
About 2,200 (0.55%) of roughly 400,000 compounds were called active. About 1% were inconclusive and are not listed. Calls come from the whole dose curve; as a rule, active = well fitted inhibition curve with a large enough effect; inconclusive = small, poorly fitted or top-dose-only effect, or another doubt; inactive = no such curve, though single readings can be large or run the other way. For the sample, actives were picked, then their nearest neighbours and some compounds at random.

These compounds were tested against DNA polymerase kappa (Homo sapiens) (UniProt Q9UBT6) (assay: qHTS for Inhibitors of Polymerase Kappa). Details: purified Pol kappa, fluorescent DNA synthesis assay, 10 min; series mostly up to 107 µM; activity, negative = inhibition: at the top concentration.
DNA polymerase kappa (Homo sapiens), sequence (Q9UBT6 whole entry, looked up): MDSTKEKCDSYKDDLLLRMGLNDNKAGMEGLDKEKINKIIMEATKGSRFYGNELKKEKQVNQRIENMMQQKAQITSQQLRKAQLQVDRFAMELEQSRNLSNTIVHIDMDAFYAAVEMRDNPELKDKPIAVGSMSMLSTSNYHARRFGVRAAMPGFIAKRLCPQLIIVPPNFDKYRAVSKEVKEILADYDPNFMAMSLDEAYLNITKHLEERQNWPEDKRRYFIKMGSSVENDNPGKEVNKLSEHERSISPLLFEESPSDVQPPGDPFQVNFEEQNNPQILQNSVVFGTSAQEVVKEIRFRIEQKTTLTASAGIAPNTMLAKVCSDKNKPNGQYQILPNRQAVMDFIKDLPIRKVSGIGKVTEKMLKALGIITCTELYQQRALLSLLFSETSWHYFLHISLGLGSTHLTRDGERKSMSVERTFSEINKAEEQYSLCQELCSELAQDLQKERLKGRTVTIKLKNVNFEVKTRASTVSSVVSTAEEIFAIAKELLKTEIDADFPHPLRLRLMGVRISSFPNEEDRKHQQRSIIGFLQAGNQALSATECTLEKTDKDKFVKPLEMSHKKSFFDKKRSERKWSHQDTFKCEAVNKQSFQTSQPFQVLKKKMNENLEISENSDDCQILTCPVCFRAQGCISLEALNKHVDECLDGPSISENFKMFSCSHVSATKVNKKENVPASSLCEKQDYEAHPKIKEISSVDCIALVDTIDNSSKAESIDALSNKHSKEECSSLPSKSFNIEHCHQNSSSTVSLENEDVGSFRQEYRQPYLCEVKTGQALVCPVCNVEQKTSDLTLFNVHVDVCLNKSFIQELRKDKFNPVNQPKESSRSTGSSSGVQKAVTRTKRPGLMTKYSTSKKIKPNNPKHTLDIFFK
In short: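 10 nM Pol kappa preincubated 15 min at room temperature with compounds, then reaction started with substrate at 50 nM final. Fluorescence read kinetically at 0 and 10 min; buffer-only wells served as negative control.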
% is set by controls: 0 for no effect and ±100 for the full control effect; potency is the fitted concentration of half-maximal effect.

activity, negative = inhibition, inactive:
CCCN1C(=O)C(NS(=O)(=O)c2ccc(N)cc2)(C(F)(F)F)C(C(=O)OC)=C1C (stereo not drawn) -9.7%
Cc1cccc(-c2cc(=O)c3cc(C)ccc3o2)c1 -11.6% [at 19.4 µM]
COc1ccccc1C(=O)NC(=O)COC(=O)c1ccco1 4.84%
COc1ccc(-c2ccnc(SCC(=O)N3CCOCC3)n2)cc1 -3.52%
O=C(Nc1cccc(C(F)(F)F)c1)c1cc(Br)cc(Br)c1O -0.617% [at 19.4 µM]
CCC(C)N(c1ccc(/C=C/c2ccnc3ccccc23)cc1)C(C)CC (stereo not drawn) -5.7%
Cc1csc(-c2nc3ccccc3n2C)n1 -4.55% [at 19.4 µM]
CCOC(=O)Cn1c(=O)sc2cccc(Cl)c21 -6.5% [at 12 µM]
O=C1C(c2[nH]c3ccccc3c2O)=Nc2ccccc21 -10.8% [at 19.4 µM]
CCCCCCCC/C=C\CCCCCCCC(=O)OC[C@H](CO)OC(C)=O 0.528% [at 19.4 µM]
Cc1nc2cnc(Oc3cccc(Cl)c3)nc2n(C2CC2)c1=O -4.2% [at 60.1 µM]
Cc1cn([C@H]2CC(F)[C@@H](CO)O2)c(=O)[nH]c1=O (stereo partly drawn) -4.8% [at 19.4 µM]
O=C(/C=C/c1cccc(F)c1)NC1CC1 10.9% [at 19.4 µM]
CCN(CC)Cc1nc2sc(C)c(C)c2c(=O)[nH]1 3.84%
COc1ccc(CNc2ncnc3ccc(-c4cccnc4)cc23)c(OC)c1 8.03% [at 60.1 µM]
COc1cc(NS(=O)(=O)c2ccc3c(c2)OCC(C(=O)N2CCCC2)O3)cc(OC)c1 (stereo not drawn) -3.15%
CC(=O)Nc1ccc(S(=O)(=O)NC2(C(F)(F)F)C(=O)Nc3c2c(=O)[nH]c(=O)n3Cc2ccccc2)cc1 (stereo not drawn) -24.4%
CC1(C)OC2CC(=O)OC[C@@]23C1CC(=O)[C@]1(C)C3CC[C@@]2(C)C(c3ccoc3)OC(=O)C3O[C@@]321 (stereo partly drawn) -9.63% [at 60.1 µM]
O=c1c(-c2ccc3c(c2)OCCO3)c(C(F)(F)F)oc2cc(O)cc(O)c12 -13.6%
CCOC(=O)c1cc2cc(-c3c(C(=O)OCC)oc4cc(O)cc(O)c4c3=O)ccc2o1 -9.29%

Potency, active:
COc1cc(/C=C2\C(=N)N3N=C(CC(=O)N4CCOCC4)SC3=NC2=O)cc(OC)c1OC 31.6 µM
CCOc1ccccc1/C=c1\sc2nc(-c3ccco3)nn2c1=O 89.1 µM
C=C(C)C(=O)Nc1cccc(C2=NOC3(C2)C[C@H](C(N)=O)N(C(=O)C(c2ccccc2)c2ccccc2)C3)c1 (stereo partly drawn) 25.1 µM
CN1CCOC1c1ccc(C2OCCN2C)cc1 (stereo not drawn) 39.8 µM
C=CC1=C(C(=O)O)N2C(=O)[C@@H](NC(=O)/C(=N\OCC(=O)O)c3csc(N)n3)[C@H]2SC1 50.1 µM
Cc1ccccc1NC(=O)CN1C(=O)N/C(=C\c2cccn2-c2cccc(C(=O)O)c2)C1=O 14.1 µM
CC(=O)c1sc2nc(SCC(=O)N3CCCCC3)[nH]c(=O)c2c1C 79.4 µM

Potency, inactive:
N#Cc1cccc(-c2nc3cnc(N4CCNCC4)nc3n(C3CC3)c2=O)c1
